Test [1] can be described thus: qHTS assay to test for compound auto fluorescence at 535 nm (green) in HEK293 cells (AID 720680). On the technique in general: qHTS replaces the single test concentration by a dilution series.
Test [2] can be described thus: qHTS assay to test for compound auto fluorescence at 460 nm (blue) in HEK293 cell free culture (AID 720681). The method, boiled down:
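Blue fluorescence (Ex 405/Em 460 nm, triamterene-equivalent) was read immediately after pin transfer of compound or DMSO into medium (DMEM, 10% FBS) without cells.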

Test [3] in a line: qHTS assay to test for compound auto fluorescence at 535 nm (green) in HEK293 cell free culture (AID 720682). A digest of the protocol:
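Each library compound, or DMSO control, is added by pintool to medium alone, comprising DMEM and 10% FBS. Emission at 535 nm following 485 nm excitation is quantified against fluorescein.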

Test [4] can be described thus: qHTS assay to test for compound auto fluorescence at 590 nm (red) in HEK293 cell free culture (AID 720683). A digest of the protocol: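 Red-channel autofluorescence of compounds in culture medium (DMEM, 10% FBS), no cells, measured at 540/590 nm. Rose Bengal sodium is the reference fluorophore for equivalence.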
Test [5] in a line: qHTS assay to test for compound auto fluorescence at 590 nm (red) in HepG2 cell free culture (AID 720684). A digest of the protocol:
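Cell-free; medium MEM + 10% FBS; compound or DMSO added by pintool; read Ex 540/Em 590 nm; Rose Bengal sodium as red reference fluorophore.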

A short description of test [6]: qHTS assay to test for compound auto fluorescence at 460 nm (blue) in HepG2 cell free culture (AID 720685). The method, boiled down: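 Cell-free plates of MEM plus 10% FBS received 23 nL compound or DMSO vehicle; blue-channel (405/460 nm) intensity scored against triamterene as reference fluorophore.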
A short description of test [7]: qHTS assay to test for compound auto fluorescence at 535 nm (green) in HepG2 cell free culture (AID 720686).
Test [8] can be described thus: qHTS assay to test for compound auto fluorescence at 460 nm (blue) in HepG2 cells (AID 720687). The method, boiled down:
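Blue-channel autofluorescence (Ex/Em 405/460 nm, triamterene-equivalent) was measured after 1 hr compound exposure at 37 C, 5% CO2. Cells were HepG2, plated overnight at 37 C in MEM plus 10% FBS.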

Test [9] deals with Glucocorticoid receptor (Homo sapiens) (UniProt P04150). The experiment in a line: qHTS assay to identify small molecule agonists of the glucocorticoid receptor (GR) signaling pathway (AID 720691; active = well fitted activation curve with a large enough effect in the signal ratio in the repeat runs, not every such curve was filed as active; the % refers to the signal ratio). The method, boiled down: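 Cells: GR-bla HeLa, endogenous GR with stably integrated GRE-beta-lactamase reporter. Treatment 18 h, 37 C, compounds delivered in DMSO. Detection via LiveBLAzer B/G FRET substrate, 2 h RT, fluorescence intensity.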
Glucocorticoid receptor (Homo sapiens), sequence (P04150 whole entry, looked up): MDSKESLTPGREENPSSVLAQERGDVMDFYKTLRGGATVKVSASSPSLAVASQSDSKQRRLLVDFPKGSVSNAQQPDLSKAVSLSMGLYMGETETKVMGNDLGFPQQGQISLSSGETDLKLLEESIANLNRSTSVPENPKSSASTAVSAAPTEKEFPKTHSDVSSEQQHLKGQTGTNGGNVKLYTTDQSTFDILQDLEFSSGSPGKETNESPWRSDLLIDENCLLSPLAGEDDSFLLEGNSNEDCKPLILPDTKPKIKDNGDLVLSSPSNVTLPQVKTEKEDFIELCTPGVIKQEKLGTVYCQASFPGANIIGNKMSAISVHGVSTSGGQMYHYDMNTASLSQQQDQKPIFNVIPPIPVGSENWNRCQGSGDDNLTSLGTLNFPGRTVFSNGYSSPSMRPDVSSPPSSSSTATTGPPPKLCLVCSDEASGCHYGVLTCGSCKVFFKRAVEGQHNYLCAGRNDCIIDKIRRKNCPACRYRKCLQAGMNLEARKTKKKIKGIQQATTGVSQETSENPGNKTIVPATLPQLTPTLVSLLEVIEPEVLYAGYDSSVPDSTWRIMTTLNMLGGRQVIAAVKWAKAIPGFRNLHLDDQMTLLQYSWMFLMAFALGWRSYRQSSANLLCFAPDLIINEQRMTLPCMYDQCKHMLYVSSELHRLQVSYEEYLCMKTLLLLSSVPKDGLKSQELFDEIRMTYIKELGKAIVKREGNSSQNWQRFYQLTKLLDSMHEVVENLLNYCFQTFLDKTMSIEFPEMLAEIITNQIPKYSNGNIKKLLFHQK

Test [10] shares this target. The experiment in a line: qHTS assay to identify small molecule antagonists of the glucocorticoid receptor (GR) signaling pathway (AID 720692; active = well fitted inhibition curve with a large enough effect in the signal ratio in the repeat runs, not every such curve was filed as active; the % refers to the signal ratio). A digest of the protocol: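 Quantitative HTS in antagonist format: HeLa cells expressing endogenous GR and a stably integrated GRE-bla reporter, stimulated with 5 nM dexamethasone (final) alongside test compounds for 18 h.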

The nature of test [11]: qHTS assay to identify small molecule antagonists of the glucocorticoid receptor (GR) signaling pathway - cell viability counter screen (AID 720693). Also: nearly all actives have a fitted effect of over 55% in size.
Test [12] can be described thus: qHTS assay for identifying genotoxic compounds that show differential cytotoxicity against isogenic chicken DT40 cell lines with known DNA damage response pathways - wild type cell line (AID 743012). Also: nearly all actives have a fitted effect of over 60% in size. Also: potency is read from the fitted curve at half-maximal effect. A digest of the protocol: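 Luminescent ATP viability signal (CellTiter-Glo, 30 min RT) recorded after wild type DT40 cells were incubated with compounds for 40 h at 37 C/5% CO2.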

The nature of test [13]: qHTS assay for identifying genotoxic compounds that show differential cytotoxicity against isogenic chicken DT40 cell lines with known DNA damage response pathways - Rev3 mutant cell line (AID 743014). Also: nearly all actives have a fitted effect of over 55% in size. Also: potency is read from the fitted curve at half-maximal effect.
Test [14] can be described thus: qHTS assay for identifying genotoxic compounds that show differential cytotoxicity against isogenic chicken DT40 cell lines with known DNA damage response pathways - Rad54/Ku70 mutant cell line (AID 743015). Also: nearly all actives have a fitted effect of over 60% in size. Also: potency is read from the fitted curve at half-maximal effect.
Test [15] can be described thus: qHTS assay to identify small molecule antagonists of the androgen receptor (AR) signaling pathway - cell viability counter screen (AID 743033; also: nearly all actives have a fitted effect of over 45% in size).
Test [16] is described as follows: qHTS assay to identify small molecule antagonists of the androgen receptor (AR) signaling pathway using the MDA cell line - cell viability counter screen (AID 743041; also: nearly all actives have a fitted effect of over 45% in size). The method, boiled down:
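Viability read by CellTiter-Fluor fluorescence in the same wells as the antagonist screen, added after 15.5 h of a 16 h, 37C exposure. Human breast carcinoma MDA-kb2 AR-luc cells, compounds co-dosed with agonist R1881.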

Test [17] addresses Androgen receptor (Homo sapiens) (UniProt P10275). Nature of the test: qHTS assay to identify small molecule antagonists of the androgen receptor (AR) signaling pathway (AID 743035; active = well fitted inhibition curve with a large enough effect in the signal ratio in the repeat runs, not every such curve was filed as active; the % refers to the signal ratio). The method, boiled down: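 Quantitative HTS of the Tox21 10K library used HEK293 AR-UAS-bla cells stimulated with R1881 alongside compound for 16 h at 37C, followed by beta-lactamase FRET detection (LiveBLAzer B/G, 2 h, RT).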

Test [18] shares this target. The experiment in a line: qHTS assay to identify small molecule agonists of the androgen receptor (AR) signaling pathway (AID 743036; active = well fitted activation curve with a large enough effect in the signal ratio in the repeat runs, with a control signal flat, not every such curve was filed as active; the % refers to the signal ratio). The method, boiled down:
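Following a 4 h settling period, AR-UAS-bla HEK293 cells were dosed with compounds for 16 h at 37C. A 2 h room-temperature incubation with LiveBLAzer B/G FRET substrate preceded the fluorescence measurement.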

Test [19] has the same target. The experiment in a line: qHTS assay to identify small molecule agonists of the androgen receptor (AR) signaling pathway using the MDA cell line (AID 743040; also: nearly all actives have a fitted effect of over 20% in size). A digest of the protocol: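 Luciferase agonist assay: 16 h compound exposure at 37C without CO2 in MDA-kb2 AR-luc cells, whose MMTV promoter responds to both AR and GR. Luminescence measured after 30 min room-temperature incubation with ONE-Glo.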

Test [20] has the same target. The experiment in a line: qHTS assay to identify small molecule antagonists of the androgen receptor (AR) signaling pathway using the MDA cell line (AID 743042; also: nearly all actives have a fitted effect of over 55% in size). The method, boiled down: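 Antagonist mode: compounds plus R1881 agonist added to MDA-kb2 AR-luc cells, incubated 16 h at 37C. Luciferase reporter luminescence quantified, with multiplexed CellTiter-Fluor readout for cell viability.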

This is an account of results in PubChem BioAssay (Tox21).

A number with no mark means an inactive call. Records with an inconclusive call do not appear. Activity calls are given as the source filed them. Unless noted, calls follow the shape of the dose curve; as a rule, active = well fitted curve in the direction sought with a large enough effect in the repeat runs; inconclusive = weak or mixed curves; inactive = no such curve, though single readings can be large; an effect the other way counts as inactive or inconclusive.

Androgen receptor (Homo sapiens), sequence (P10275 whole entry, looked up): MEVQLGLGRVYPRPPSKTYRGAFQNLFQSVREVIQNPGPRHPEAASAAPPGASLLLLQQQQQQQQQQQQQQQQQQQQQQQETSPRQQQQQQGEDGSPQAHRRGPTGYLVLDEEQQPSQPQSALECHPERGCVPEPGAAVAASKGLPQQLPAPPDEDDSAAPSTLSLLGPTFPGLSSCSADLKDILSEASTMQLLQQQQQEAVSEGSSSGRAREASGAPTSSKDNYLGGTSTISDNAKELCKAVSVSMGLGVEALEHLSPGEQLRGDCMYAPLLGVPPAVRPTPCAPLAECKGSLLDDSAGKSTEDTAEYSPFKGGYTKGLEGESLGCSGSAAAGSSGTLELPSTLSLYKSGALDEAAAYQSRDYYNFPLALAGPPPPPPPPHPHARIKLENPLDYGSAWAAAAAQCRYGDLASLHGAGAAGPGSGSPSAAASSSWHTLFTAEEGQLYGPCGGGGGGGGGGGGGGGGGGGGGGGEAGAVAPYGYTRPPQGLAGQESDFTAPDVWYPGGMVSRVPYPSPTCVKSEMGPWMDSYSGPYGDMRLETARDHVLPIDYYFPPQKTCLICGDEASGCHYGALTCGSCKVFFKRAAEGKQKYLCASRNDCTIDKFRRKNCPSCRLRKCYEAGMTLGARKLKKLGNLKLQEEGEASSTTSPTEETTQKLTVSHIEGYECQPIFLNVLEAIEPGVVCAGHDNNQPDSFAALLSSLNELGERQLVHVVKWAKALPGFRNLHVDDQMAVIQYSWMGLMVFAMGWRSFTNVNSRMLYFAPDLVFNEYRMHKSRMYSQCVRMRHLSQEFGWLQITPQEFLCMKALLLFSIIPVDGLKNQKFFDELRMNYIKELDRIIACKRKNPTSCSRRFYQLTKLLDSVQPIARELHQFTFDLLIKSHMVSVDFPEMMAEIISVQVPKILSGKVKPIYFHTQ

In the case of `C=C(C)CN(CC)c1c([N+](=O)[O-])cc(C(F)(F)F)cc1[N+](=O)[O-]`, the compound was classed as inactive in test [1], in test [2], in test [3], in [4], in [5] and in test [6]. Moreover, the outcome in test [7], in [8] and in [9] was inactive. The Potency result in test [10], in test [11], in test [12], in test [13], in [14] and in test [15] was “inactive” throughout. In test [16], the Potency entry is “inactive”.
For the compound `COP(N)(=S)Oc1ccccc1C(=O)OC(C)C` (configuration not stated), the result in test [1], in test [2], in test [3], in test [4], in test [5] and in [6] was inactive. For the same compound, the compound was classed as inactive in [7], in test [8], in test [9], in test [18] and in [20]. Also, the Potency entry in test [10], in test [11], in test [13], in test [14], in [15] and in test [17] was “inactive” in each case. The Potency entry in test [19] and in test [16] was “inactive” each time.
Consider `COC(=O)c1ccccc1S(=O)(=O)NC(=O)Nc1nc(C)cc(C)n1`, for which the compound was classed as inactive in [1], in [2], in [3], in test [4], in test [5] and in test [6]. The outcome in test [7], in [8] and in test [9] was inactive. The Potency result in test [10], in test [11], in test [12], in test [13], in test [14] and in test [15] was “inactive” each time. Further, the Potency entry in test [16] was “inactive”.
As to `CC(CC(C#N)(c1ccccc1)c1ccccc1)N(C)C` (configuration not stated), the outcome in test [1], in [2], in test [3], in test [4], in test [5] and in test [6] was inactive. In addition, the outcome in test [7], in test [8] and in test [9] was inactive. In addition, the Potency result in test [10], in test [11], in [15] and in test [16] was “inactive” in each case. The Potency is 54.2 µM (active) in [13] and 48.3 µM (active) in test [14].
As to `CN(N=O)C(N)=O`, the compound was called inactive in [1], in [2], in test [3], in test [4], in [5] and in [6]. Further, the compound was classed as inactive in test [7], in test [8] and in test [9]. Besides, the Potency entry in test [10], in [11], in test [12], in [13], in test [14] and in test [15] was “inactive” each time. Further, the Potency result in test [16] is “inactive”.
In the case of `CN1C[C@@H](NS(=O)(=O)N(C)C)C[C@@H]2c3cccc4c3c(cn4C)C[C@H]21`, the result in [1], in test [2], in test [3], in test [4], in test [5] and in test [6] was inactive. The result in [7], in test [8] and in test [9] was inactive. Further, the Potency entry in [10], in test [11], in test [15] and in test [16] was “inactive” each time. The Potency in test [12] was 21.1 µM (active).
Take `CCS(=O)(=O)CCSP(=O)(OC)OC`: the result in test [1], in test [2], in test [3], in test [4], in test [5] and in [6] was inactive. Besides, the compound was classed as inactive in test [7], in test [8] and in test [9]. Also, the Potency entry in test [10], in test [11], in test [15] and in test [16] was “inactive” in each case. The Potency in test [13] is 38.6 µM (active); in test [14] it was 48.6 µM (active).
As to `N#Cc1ccncc1`, the compound was called inactive in [1], in test [2], in test [3], in [4], in [5] and in [6]. In addition, the outcome in test [7], in [8] and in [9] was inactive. Also, the Potency result in test [10], in test [11], in [12], in test [13], in test [14] and in test [15] was “inactive” each time. Besides, in test [16], the Potency result is “inactive”.
